For 58 compounds, enhancement results are on record in PubChem BioAssay AID493056 (National Center for Advancing Translational Sciences (NCATS), 2011).

Hit rate of the full screen: of about 360,000 compounds, about 2,400 (0.67%) were called active. Cut-off read from the data, not from the text of the source: active = enhancement above about 30%; inactive = the rest. The entries come from a sample that favours actives as a whole.

Sequence of Thyrotropin-releasing hormone receptor (Homo sapiens) (P34981 whole entry, looked up): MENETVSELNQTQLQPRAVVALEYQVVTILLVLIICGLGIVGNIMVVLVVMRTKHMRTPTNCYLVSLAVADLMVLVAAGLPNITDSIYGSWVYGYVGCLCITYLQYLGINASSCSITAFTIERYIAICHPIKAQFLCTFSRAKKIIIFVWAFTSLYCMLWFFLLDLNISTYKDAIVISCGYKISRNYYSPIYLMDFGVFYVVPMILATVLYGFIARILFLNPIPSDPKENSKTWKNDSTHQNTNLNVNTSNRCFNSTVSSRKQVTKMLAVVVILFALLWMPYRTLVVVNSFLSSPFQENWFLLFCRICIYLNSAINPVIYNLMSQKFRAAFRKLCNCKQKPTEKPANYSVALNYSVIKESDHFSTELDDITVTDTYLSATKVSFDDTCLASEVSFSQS

In this test the target is Thyrotropin-releasing hormone receptor (Homo sapiens) (UniProt P34981). Nature of the test: qHTS for Small Molecule Agonists and Allosteric Enhancers of Human TRH Receptor: Primary Screen for Enhancers. Note: 0% is about no effect. To be noted: TRHR cells, fluo-8 calcium fluorescence, EC20 TRH enhancement; at 2 µM; hits give high values. The gist of the method:
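TRHR-expressing cells loaded with fluo-8 calcium dye were read kinetically (ex 480/em 530) during compound addition, then stimulated with an EC20 of TRH (10 nM final). Enhancement of the Gq-mediated intracellular calcium response was scored.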
Turning to `COc1cc(OC)c(NC(=O)Cc2ccc(-n3c(C)nc4cccnc43)cc2)cc1Cl`, the enhancement was 9.81% (inactive).
In the case of `Cc1ccc(-n2nc(CO)c(C(=O)NCCc3ccccc3)n2)cc1` it was -1.1% (inactive).
In the case of `Cc1nn(Cc2ccccc2)c(C)c1C(=O)N1CCN(CC(=O)Nc2ccccc2Cl)CC1` it was 66.2% (active).
Take `COc1ccccc1-c1nnc(SCC(N)=O)o1`: the enhancement was 0.976% (inactive).
For the compound `COc1ccc(S(=O)(=O)N/N=C\c2ccc(OC)c(COc3ccc(C)cc3[N+](=O)[O-])c2)cc1`, the enhancement is -2.77% (inactive).
In the case of `O=c1o[nH]c(-c2ccccc2)c1N=Nc1c(F)cccc1Cl` it was 45.6% (active); in that of `Cc1ccc(NC(=O)c2cn3c4c(ccc(Cl)c4c2=O)OC(C)C3)cc1C` (stereo not drawn), 6.65% (inactive); in that of `CCc1nnc(NC(=O)CCC(=O)N2CCN(c3cc(C)ccc3C)CC2)s1`, 10.6% (inactive).
Next, `Cc1cccc(NC(=O)CN2CCCN(S(=O)(=O)c3ccc(Br)s3)CC2)c1`: 9.87% (inactive); `Cn1c(SCC(=O)N2CCCc3ccccc32)ncc(C(=O)Nc2ccc(F)cc2)c1=O`: 7.76% (inactive).
Next, `COC(=O)c1cnc(N2CCN(c3ccccc3OC)CC2)c2ccccc12`: -10.4% (inactive); `CSCCC(C(=O)NC1=NCCS1)N1C(=O)c2ccccc2C1=O` (stereo not drawn): 33.2% (active); `Cc1cc(C)cc(NS(=O)(=O)c2ccc(-c3cc(C)no3)s2)c1`: -5.49% (inactive).
For `CCc1ccc(/C=C2\SC(N3CCOCC3)=NC2=O)cc1`, the enhancement is 38.7% (active).
In the case of `Cc1cc(C)cc(NC(=O)Cn2nc(N3CCN(c4ccccc4)CC3)ccc2=O)c1` it was -3.13% (inactive); in that of `CCCCN(C(=O)C(CCSC)N1C(=O)c2ccccc2C1=O)c1c(N)n(CCC)c(=O)[nH]c1=O` (stereo not drawn), -0.146% (inactive).
Next, `O=C(COC(=O)CCCSc1nc2ccccc2[nH]1)Nc1ccc(Oc2ccccc2)cc1`: 1.7% (inactive); `Cc1ccc(Oc2c(C(F)(F)F)oc3c(CN4CCCCC4)c(O)ccc3c2=O)cc1`: 0.578% (inactive).
For the compound `O=C(COC(=O)c1ccc(O)cc1O)NNC(=O)c1cccs1`, the enhancement was 6.82% (inactive).
In the case of `Cc1nn(Cc2ccccc2)c(C)c1C(=O)NCCCN1CCCC1=O` it was 8.55% (inactive).
Regarding `CCOc1ccc(NC(=O)COc2ccc(C(=O)N3CCC(C(N)=O)CC3)cc2OC)cc1`, the enhancement is 1.2% (inactive).
Next, `CCc1ccc(NC(=O)N2CCN(C(=O)c3nsc4ccccc34)CC2)cc1`: -4.71% (inactive).
Consider `COc1ccc(Cl)cc1NC(=O)CCn1c(=O)c2cccn2c2ccccc21`, for which the enhancement was 1.46% (inactive).
Regarding `COc1ccc(Cl)cc1-n1c(CCC(=O)O)ccc1-c1ccc(C)cc1`, the enhancement is 7.8% (inactive).
In the case of `CCNC(=O)c1ccc(OCC(=O)Nc2ccc(F)cc2)c(OC)c1` it was 13.5% (inactive); in that of `CCCn1c2ccccc2c2cnn(CC(=O)N(C)c3ccccc3CC)c(=O)c21`, 33.2% (active).
Consider `COc1ccccc1C(=O)Nc1c(C(=O)Nc2ccc(C)cc2)oc2ccccc12`, for which the enhancement was 1.48% (inactive).
In the case of `O=C(NCc1ccncc1)C1CCCN(S(=O)(=O)c2ccc(Br)cc2)C1` (stereo not drawn) it was 30.7% (active); in that of `CCOC(=O)C1=C(O)/C(=C/c2ccc(OCC(=O)Nc3ccc(C)cc3)cc2)N=C1C`, -0.756% (inactive).
Regarding `COc1cccc(N2CC(NC(=O)/C=C\c3ccccc3)CC2=O)c1` (stereo not drawn), the enhancement was 5.73% (inactive).
For the compound `CC(C)C[C@H](NC(=O)NCCc1ccc(Cl)cc1)C(=O)O`, the enhancement is -5.99% (inactive).
In the case of `Cc1cc(N)n2nc(-c3ccc(C(C)(C)C)cc3)cc2n1` it was 1.1% (inactive); in that of `O=C(NCCc1csc(-c2ccc(C(F)(F)F)cc2)n1)C(=O)Nc1ccc(F)c(Cl)c1`, 0.606% (inactive); in that of `O=S(=O)(c1cccs1)N1CCN(CCOc2ccccc2)CC1`, 5.02% (inactive).
Next, `CC(=O)c1cc(NC(=O)c2ccccc2)c(=O)oc1/C=C/N(C)C`: 31.6% (active).
Regarding `CCn1c2ccccc2c2nnc(SCC(=O)O)nc21`, the enhancement is -1.5% (inactive).
In the case of `O=C(NC1CCCCC1)c1ccc(Cn2c(SCc3ccccc3)nc3cccnc32)cc1` it was 7.91% (inactive); in that of `O=C(CCl)NNc1nc(-c2ccccc2)c2cc(Cl)ccc2n1`, 32.4% (active).
Next, `Cc1cc(-c2ccccc2)n2nc(C)c(-c3ccccc3)c2n1`: -0.179% (inactive); `COc1cccc(CC2(CO)CCN(Cc3cnc(-c4cccc(C)c4)nc3)CC2)c1`: 1.96% (inactive).
Turning to `COc1ccc(/C=C/CN2CCCC(C(=O)c3cc(F)ccc3F)C2)cc1` (stereo not drawn), the enhancement is 31.8% (active).
In the case of `CCOc1ccc(-c2cc(C)n3nc(C(=O)Nc4ccc(C)c(C)c4)cc3n2)cc1` it was 4.67% (inactive); in that of `COC(=O)c1c(NC(=O)c2ccc(Cl)c(Cl)c2)sc2c1CCCC2`, 12.7% (inactive); in that of `Cn1c(C(=O)N2CCC(C(=O)N3CCN(c4ccccc4)CC3)CC2)cc2sccc21`, 0.218% (inactive).
As to `Cn1c(=O)n(Cc2c(F)cccc2Cl)c(=O)c2c1nc1n2CCN1c1ccc(F)cc1`, the enhancement was 0.582% (inactive).
In the case of `COc1ccc(-c2nc3sc(CCNS(=O)(=O)c4ccc(F)c(C)c4)c(C)n3n2)cc1` it was -2.89% (inactive).
In the case of `O=C1COc2ccc(C(=O)COC(=O)c3cccnc3Cl)cc2N1` it was -8.83% (inactive); in that of `Cc1ccc2c(=O)c(C(=O)c3ccc(F)cc3)cn(CC(=O)NC3CCCCC3)c2n1`, 7.98% (inactive).
Next, `CCOc1ccc(CNC(=O)c2cc(=O)[nH]c3ccc(S(=O)(=O)N4CCCCC4)cc23)cc1`: 5.17% (inactive); `CC1Cc2cc(S(=O)(=O)CCC(=O)NCc3ccc(Cl)cc3)ccc2N1C(=O)C1CC1` (stereo not drawn): 3.17% (inactive).
Take `C/C(=N\OC(=O)c1ccccc1)c1c(C)nc2cc(C)ccn12`: the enhancement is -2.45% (inactive).
Turning to `CCCOc1ccc(Cc2c(O)nc(N)[nH]c2=O)cc1C`, the enhancement was 5.99% (inactive).
With `CSc1nc(=O)c2c(n1C)NC(=O)CC2c1ccccc1OC(C)C` (stereo not drawn), the enhancement is 1.92% (inactive).
In the case of `CC(C)Oc1ccc(NC(=O)c2cc3ccccc3o2)cc1` it was 7.33% (inactive); in that of `COc1cccc(CN(C)CC(=O)Nc2sc3c(c2C#N)CCC3)c1`, 40.2% (active); in that of `COc1ccccc1N1CCN(c2ncnc3onc(-c4cccc(Cl)c4)c23)CC1`, -1.85% (inactive).
In the case of `COc1ccc(CCNC(=O)C2CCCN(Cc3nc(-c4cccc(Cl)c4)oc3C)C2)cc1OC` (stereo not drawn) it was -8.38% (inactive).
In the case of `Cc1ccc(NC(=O)COC(=O)CNC(=O)c2ccc(Cl)cc2Cl)cc1S(=O)(=O)N1CCOCC1` it was 1.95% (inactive).
